According to PubChem BioAssay AID1159580 (chemical genetic matrix, 2015):
“And” between values parts separate entries of the source, which are not always exact repeats. Identical values can stand only once. Screen size: about 5,500 compounds; about 2,000 (36%) were called active. About 18% were inconclusive and are not listed. No stated cut-off is given here; in the data, active means normalized growth mostly below about 0.91 (no sharp cut-off); inconclusive means no clear call, values can overlap the other calls; inactive means mostly above about 0.92. The list shows a part of the results.

Experiment: chemical genetic growth profiling, strain panel (AID 1159580);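 further: tested at 20 µM; growth read once vehicle control cultures reached saturation at 30 °C; 1 = growth at the plate median or of vehicle wells; lower values mean less growth of the strain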
Conditions: growth OD

Measured: normalized growth

O=C(O)C(O)C(O)C(O)C(O)C(=O)O (stereo unspecified)
inactive: S. cerevisiae deletion strains, locus YBR021W, strain FUR4, active compounds read low 0.99 | S. cerevisiae deletion strains, locus YBR229C, strain ROT2, active compounds read low 0.998 | S. cerevisiae deletion strains, locus YCL029C, strain bik1, active compounds read low 0.982 | S. cerevisiae deletion strains, locus YDL035C, strain GPR1, active compounds read low 1.04 | S. cerevisiae deletion strains, locus YDL074C, strain BRE1, active compounds read low 1.04 | S. cerevisiae deletion strains, locus YDL101C, strain DUN1, active compounds read low 0.988 | S. cerevisiae deletion strains, locus YDL185W, strain tfp1, active compounds read low 1 | S. cerevisiae deletion strains, locus YDL192W, strain arf1, active compounds read low 0.993 | S. cerevisiae deletion strains, locus YDR101C, strain arx1, active compounds read low 0.983 | S. cerevisiae deletion strains, locus YDR150W, strain NUM1, active compounds read low 1.02 | S. cerevisiae deletion strains, locus YDR162C, strain NBP2, active compounds read low 1.01 | S. cerevisiae deletion strains, locus YDR318W, strain mcm21, active compounds read low 1 | S. cerevisiae deletion strains, locus YDR388W, active compounds read low 0.993 | S. cerevisiae deletion strains, locus YDR502C, strain sam2, active compounds read low 0.991 | S. cerevisiae deletion strains, locus YEL061C, strain CIN8, active compounds read low 1.06 | S. cerevisiae deletion strains, locus YER110C, active compounds read low 0.982 | S. cerevisiae deletion strains, locus YER155C, strain BEM2, active compounds read low 0.994 | S. cerevisiae deletion strains, locus YER167W, strain BCK2, active compounds read low 1 | S. cerevisiae deletion strains, locus YGL078C, strain dbp3, active compounds read low 0.994 | S. cerevisiae deletion strains, locus YGL086W, strain mad1, active compounds read low 0.966 | S. cerevisiae deletion strains, locus YGL248W, strain PDE1, active compounds read low 0.997 | S. cerevisiae deletion strains, locus YGR078C, strain PAC10, active compounds read low 0.997 | S. cerevisiae deletion strains, locus YGR135W, strain pre9, active compounds read low 0.991 | S. cerevisiae deletion strains, locus YGR229C, strain SMI1, active compounds read low 1.03 | S. cerevisiae deletion strains, locus YGR252W, strain gcn5, active compounds read low 1.04 | S. cerevisiae deletion strains, locus YHR030C, strain SLT2, active compounds read low 1 and 0.993 | S. cerevisiae deletion strains, locus YHR079C, strain IRE1 (second series), active compounds read low 0.99 | S. cerevisiae deletion strains, locus YHR079C, strain IRE1, active compounds read low 1 | S. cerevisiae deletion strains, locus YHR094C, strain hxt1, active compounds read low 0.989 | S. cerevisiae deletion strains, locus YHR129C, strain ARP1, active compounds read low 1.01 | S. cerevisiae deletion strains, locus YHR200W, strain rpn10, active compounds read low 0.983 | S. cerevisiae deletion strains, locus YIL066C, strain RNR3, active compounds read low 0.985 | S. cerevisiae deletion strains, locus YIL073C, strain SPO22, active compounds read low 1.01 | S. cerevisiae deletion strains, locus YIL125W, strain kgd1, active compounds read low 0.984 | S. cerevisiae deletion strains, locus YIR030C, strain dcg1, active compounds read low 0.986 | S. cerevisiae deletion strains, locus YJL095W, strain BCK1, active compounds read low 1.02 and 0.995 | S. cerevisiae deletion strains, locus YJL134W, strain LCB3, active compounds read low 1 | S. cerevisiae deletion strains, locus YJL168C, strain set2, active compounds read low 0.988 | S. cerevisiae deletion strains, locus YJL187C, strain SWE1 (second series), active compounds read low 0.996 | S. cerevisiae deletion strains, locus YJR043C, strain POL32, active compounds read low 1.01 | S. cerevisiae deletion strains, locus YJR066W, strain TOR1, active compounds read low 0.942 | S. cerevisiae deletion strains, locus YKL009W, strain mrt4, active compounds read low 0.966 | S. cerevisiae deletion strains, locus YKL068W, active compounds read low 0.998 | S. cerevisiae deletion strains, locus YKL085W, strain MDH1 (second series), active compounds read low 0.983 | S. cerevisiae deletion strains, locus YKL085W, strain MDH1, active compounds read low 0.983 | S. cerevisiae deletion strains, locus YKL190W, strain CNB1, active compounds read low 1.03 | S. cerevisiae deletion strains, locus YKR001C, strain vps1, active compounds read low 0.985 | S. cerevisiae deletion strains, locus YLR039C, strain RIC1, active compounds read low 1.07 | S. cerevisiae deletion strains, locus YLR058C, strain SHM2, active compounds read low 1 | S. cerevisiae deletion strains, locus YLR102C, strain apc9, active compounds read low 0.99 | S. cerevisiae deletion strains, locus YLR113W, strain HOG1, active compounds read low 0.995 | S. cerevisiae deletion strains, locus YLR262C, strain YPT6, active compounds read low 1.14 | S. cerevisiae deletion strains, locus YLR268W, strain sec22, active compounds read low 0.972 | S. cerevisiae deletion strains, locus YLR330W, strain CHS5, active compounds read low 0.992 | S. cerevisiae deletion strains, locus YLR342W, strain FKS1 (second series), active compounds read low 1 | S. cerevisiae deletion strains, locus YLR371W, strain rom2, active compounds read low 0.977 | S. cerevisiae deletion strains, locus YLR418C, strain cdc73, active compounds read low 0.993 | S. cerevisiae deletion strains, locus YML016C, strain PPZ1, active compounds read low 0.982 | S. cerevisiae deletion strains, locus YML032C, strain rad52, active compounds read low 1.02 | S. cerevisiae deletion strains, locus YML124C, strain tub3, active compounds read low 0.985 | S. cerevisiae deletion strains, locus YMR078C, strain ctf18, active compounds read low 0.983 | S. cerevisiae deletion strains, locus YMR223W, strain ubp8, active compounds read low 1.01 | S. cerevisiae deletion strains, locus YMR263W, strain SAP30, active compounds read low 1 | S. cerevisiae deletion strains, locus YMR307W, strain GAS1, active compounds read low 1.1 | S. cerevisiae deletion strains, locus YNL067W, strain RPL9B, active compounds read low 1 | S. cerevisiae deletion strains, locus YNL183C, strain NPR1, active compounds read low 0.909 | S. cerevisiae deletion strains, locus YNL233W, strain BNI4, active compounds read low 1 | S. cerevisiae deletion strains, locus YNL250W, strain rad50, active compounds read low 0.972 | S. cerevisiae deletion strains, locus YNL271C, strain bni1, active compounds read low 0.984 | S. cerevisiae deletion strains, locus YNL298W, strain CLA4, active compounds read low 0.992 | S. cerevisiae deletion strains, locus YNL307C, strain MCK1, active compounds read low 0.979 | S. cerevisiae deletion strains, locus YNL322C, strain KRE1, active compounds read low 1 | S. cerevisiae deletion strains, locus YNR052C, strain pop2, active compounds read low 1 | S. cerevisiae deletion strains, locus YOL006C, strain TOP1, active compounds read low 0.989 | S. cerevisiae deletion strains, locus YOL012C, strain htz1 0.785 | S. cerevisiae deletion strains, locus YOL147C, strain pex11, active compounds read low 0.991 | S. cerevisiae deletion strains, locus YOR061W, strain CKA2, active compounds read low 0.997 | S. cerevisiae deletion strains, locus YOR069W, strain VPS5, active compounds read low 1 | S. cerevisiae deletion strains, locus YOR136W, strain idh2, active compounds read low 0.983 | S. cerevisiae deletion strains, locus YOR144C, strain elg1, active compounds read low 0.982 | S. cerevisiae deletion strains, locus YOR184W, strain ser1, active compounds read low 0.993 | S. cerevisiae deletion strains, locus YOR231W, strain MKK1, active compounds read low 1.01 | S. cerevisiae deletion strains, locus YOR316C, strain cot1, active compounds read low 0.983 | S. cerevisiae deletion strains, locus YPL241C, strain CIN2, active compounds read low 1.05 | S. cerevisiae deletion strains, locus YPL256C, strain CLN2, active compounds read low 0.978 | S. cerevisiae deletion strains, locus YPR119W, strain clb2, active compounds read low 0.986 | S. cerevisiae deletion strains, locus YPR141C, strain kar3, active compounds read low 0.986 | S. cerevisiae deletion strains, locus YPR163C, strain tif3, active compounds read low 0.982 | S. cerevisiae deletion strains, locus YPR167C, strain met16, active compounds read low 0.988 | S. cerevisiae deletion strains, strain wtn01, active compounds read low 0.971 | S. cerevisiae strains, strain wild type, active compounds read low 1.03
